Hits are enriched below; roughly 2.8% of the tested compounds scored in any of these assays.
SENP6 block = blocks the human protease SENP6; Q9GZR1; Recombinant SENP6 catalytic domain, aminoluciferin luminescence; inhibition, % at 10 µM; 330,000 compounds, 1.8% hits; AID 2599;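 active means inhibition above about 50% at the single tested dose, limit read from the data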;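 further: plate controls were DMSO wells with enzyme for no effect and DMSO wells lacking enzyme for full effect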
SENP7 inh = inhibitors of human SENP7 protease | AID 434973 | inhibition, % at 5 µM | Q9BQF6 | 330,000 compounds, 1.5% hits | recombinant SENP7, Z-RLRGG-aminoluciferin luminescence, 40 min;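 active means inhibition above about 50% at the single test dose, limit read from the data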;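 further: plate controls were DMSO with enzyme for no effect and no enzyme buffer wells for full effect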
Target sequence (Q9BQF6 706-1050 limits assumed): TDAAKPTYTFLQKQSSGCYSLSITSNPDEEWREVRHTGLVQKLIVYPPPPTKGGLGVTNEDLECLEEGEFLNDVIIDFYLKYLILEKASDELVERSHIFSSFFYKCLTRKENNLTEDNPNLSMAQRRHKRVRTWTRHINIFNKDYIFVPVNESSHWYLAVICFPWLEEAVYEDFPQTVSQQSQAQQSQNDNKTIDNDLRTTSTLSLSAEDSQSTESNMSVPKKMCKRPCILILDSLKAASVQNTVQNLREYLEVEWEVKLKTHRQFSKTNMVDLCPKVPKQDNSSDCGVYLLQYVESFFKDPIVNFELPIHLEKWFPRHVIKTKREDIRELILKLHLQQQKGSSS
HSP90 refold inh = HSP90 refolding inhibition in rabbit reticulocyte lysate; luciferase refolding luminescence, 3 h; inhibition, % at 5.6 µM; 290,000 compounds, 0.91% hits; AID 1789;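 active means inhibition above the screen-wide mean plus 3 SD, computed separately per campaign, cut at about 16% in these data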;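 further: 0% = DMSO wells and 100% = 60 µM geldanamycin wells; inhibitors lower the luminescence because luciferase stays unfolded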
SENP8 block-1 = SENP8 protease inhibition. purified SENP8, Z-RLRGG-aminoluciferin cleavage, luminescence. inhibition, % at 10 µM. 330,000 compounds, 1.2% hits. AID 2540; in the data active means inhibition above about 50%
SENP8 block-2 = blocks human SENP8 cleavage of Nedd8 substrate. inhibition, % at 20 µM. 360,000 compounds, 0.64% hits. recombinant SENP8, Nedd8 substrate fluorescence. Q96LD8; in the data active means inhibition mostly above about 40%, no sharp cut-off; inactive means mostly below about 27%
Starred values were filed as active, the others as inactive; / = no result given.

SMILES	SENP6 block	SENP7 inh	HSP90 refold inh	SENP8 block-1	SENP8 block-2
CCCCNC(=O)C1C(c2ccccc2)=Nc2ccccc2N1C(=O)c1ccc2c(c1)OCO2 (stereo unspecified)	/	/	/	/	-55.3
O=c1ccc(N=Nc2ccccc2)ccc1O	/	/	3.0	/	42.6*
O=C(Nc1n[nH]c(=S)s1)c1ccc2ccccc2c1	91.4*	63.0*	-2.1	81.7*	-17.3
OC(COCC1COc2ccccc2O1)CN1CCN(c2ccccn2)CC1 (stereo unspecified)	-4.2	0.0	19.1*	1.9	2.1
O=c1c2ccccc2sc2ccc(Cl)cc12	38.7	57.7*	-3.7	18.9	-139.3
Cc1ccc2nc(-c3cc(N)cc(N)c3)oc2c1	25.2	11.0	15.4	16.0	-324.1
Cc1ccc(NC(=O)Nc2ccccc2C(N)=O)cc1	95.1*	95.8*	5.0	88.6*	-41.4
CN(C)CCCN(C(=O)c1ccc([N+](=O)[O-])s1)c1nc2cc3c(cc2s1)OCCO3	46.7	5.1	0.9	54.8*	18.9
N/C(=N\OC(=O)c1cccc2ccccc12)c1cccnc1	14.0	7.8	2.0	7.4	-237.9
CC(C)c1ccc(S(=O)(=O)/N=C2/C=C(Sc3ncn[nH]3)C(=O)c3ccccc32)cc1	/	/	59.6*	/	30.5
CN(C)C(/C=C/Nc1ccc(C#N)cc1)=C(C#N)C#N	-1.7	100.1*	0.5	1.4	21.6
O=c1[nH]c(N/N=C\c2ccc(F)cc2)nc2ccccc12	-23.4	-7.7	-2.1	0.1	-293.0
CNC(=O)c1ccc(-c2nc(-c3ccccc3)cs2)cc1	1.8	3.9	2.9	-2.9	-243.0
COc1cc(N=Nc2ccccc2C(=O)O)ccc1O	-5.5	1.7	3.1	-12.4	28.7
Oc1ccc(/C=N/N(Cc2ccccc2)c2ccccc2)c(O)c1O	/	/	9.0	/	56.4*
O=c1[nH]c(/C=C/c2ccccn2)nc2ccccc12	31.7	44.6	0.2	18.5	-74.4
CC(=O)Nc1ccc(-c2csc(Nc3cc(C)ccn3)n2)cc1	2.5	-2.3	-1.5	-12.6	14.9
COc1cccc(C(=O)Nc2ccc(-c3nnc(-c4ccco4)o3)cc2)c1	5.2	4.6	3.2	-7.5	-231.4
O=C(COc1ccccc1Cl)N(Cc1cccs1)C1CCS(=O)(=O)C1 (stereo unspecified)	-12.1	-2.7	-6.6	0.6	13.1
O=C1C=C(Nc2cccnc2)c2ccccc2C1=O	/	/	/	/	91.3*
COc1cccc(C(O)c2nc(-c3cccc(NC(C)=O)c3)cs2)c1 (stereo unspecified)	/	/	/	/	18.1
O=C(O)c1ccc(N/N=C/C=C/c2ccccc2)cc1	98.5*	91.8*	7.5	95.4*	-215.8
NNc1nc2sc3c(c2c(=O)n1Cc1ccccc1)CCC3	12.5	3.4	3.5	-1.1	6.0
Cc1cccnc1CCNC(=O)c1ccc(OC2CCN(Cc3ccccn3)CC2)cc1	-17.9	6.7	14.0	-3.5	1.4
O=c1oc(-c2cc3ccccc3o2)nc2sc3c(c12)CCCC3	-23.0	-7.4	-1.4	0.0	-122.6
SMILES	SENP6 block	SENP7 inh	HSP90 refold inh	SENP8 block-1	SENP8 block-2
Oc1c(C=NCc2ccccc2)sc2ccccc12	6.5	-5.3	24.2*	-5.9	-28.9
O=C(COc1ccc(Cl)cc1)Nc1nc(-c2ccncc2)cs1	0.2	-0.2	10.6	5.9	7.6
COc1cc(C)cc(C(=O)O)c1C1=C(O)c2cccc(O)c2C(=O)C1=O	-2.8	5.1	/	3.9	55.2*
CC(C)NC(=S)NN(c1ccccc1)c1ccccc1	12.8	4.6	0.5	7.2	14.3
CC1=NN(c2ccccc2)C(=O)/C1=C\C=C1/N(C)c2ccccc2C1(C)C	11.9	4.6	0.5	-0.5	46.7*
Cc1ccc(-n2nc3ccc(N)cc3n2)cc1	88.7*	34.0	-1.1	80.3*	-495.6
COc1ccc(C2C(C(C)=O)=C(O)C(=O)N2c2cccnc2)c(OC)c1 (stereo unspecified)	6.0	11.1	3.4	2.9	3.3
COc1cccc(N2CCN(C(=O)c3ccc4nc(N5CCCCC5)sc4c3)CC2)c1	2.1	-8.2	59.4*	2.7	-27.6
CCOc1ccc(OCc2ccc(C(=O)NCC3CCCO3)o2)cc1 (stereo unspecified)	-2.3	2.3	16.3*	1.7	-8.5
Cc1nc(Nc2ccc3c(c2)OCO3)c2oc3ccccc3c2n1	13.7	-0.1	0.5	6.3	-83.7
CCCc1ccc(-c2ccc(-c3noc(-c4ccncc4)n3)cc2)nc1	-26.1	-3.3	0.3	2.4	5.9
